Assay results reported in PubChem BioAssay (EPA / NIEHS).
Calls of active or inactive are those of the source. Rule for the calls: active = hit-call score of the fitted dose curve at least 0.9, where 1 is the maximum; inactive = score below 0.9.

Experiments:
Details in all cases: mRNA level, 48 h; actives raise or lower the signal
[1] = read-out: adenosine kinase (ADK) gene, ADK (gene 132); test: LTEA_HepaRG_ADK: Life Technologies and Expression Analysis (LTEA) Assay for adenosine kinase (ADK) gene using HepaRG (AID 2283471)
Method in brief: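 Read-out is ADK transcript level measured by qRT-PCR and normalised to three housekeeping genes. Cells are human HepaRG, dosed for 48 h at up to 100 uM in 0.5% DMSO. Gain or loss of signal is fitted against DMSO controls.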

[2] = read-out: Alpha-fetoprotein (AFP) gene, AFP (gene 174); test: LTEA_HepaRG_AFP: Life Technologies and Expression Analysis (LTEA) Assay for Alpha-fetoprotein (AFP) gene using HepaRG (AID 2283472)
Method in brief: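 qRT-PCR (Fluidigm TaqMan) readout of AFP transcript, normalized to three housekeeping genes, fitted bidirectionally against 0.5% DMSO baseline. HepaRG cells received chemicals for 48 h in serum-free induction medium, top concentration 100 uM, half-log steps.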

[3] = read-out: BCL2L11 (gene 10018); test: LTEA_HepaRG_BCL2L11: Life Technologies and Expression Analysis (LTEA) Assay for Bcl-2 (BCL2L11) gene using HepaRG (AID 2283473)
Method in brief: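 Differentiated human HepaRG cells in serum-free induction medium were exposed in duplicate for 48 h to eight concentrations (top 100 uM, half-log steps, 0.5% DMSO). BCL2L11 mRNA was quantified by TaqMan qRT-PCR, normalized to ACTB/GAPDH/POLR2A, bidirectional fit versus DMSO.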

[4] = read-out: Apolipoprotein A-V (APOA5) gene, APOA5 (gene 116519); test: LTEA_HepaRG_APOA5: Life Technologies and Expression Analysis (LTEA) Assay for Apolipoprotein A-V (APOA5) gene using HepaRG (AID 2283474)
Method in brief: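 Differentiated human HepaRG cells were exposed in duplicate for 48 h to eight half-log concentrations from 100 uM in 0.5% DMSO. APOA5 mRNA was quantified by TaqMan qRT-PCR, normalized to ACTB, GAPDH and POLR2A, and fitted bidirectionally against DMSO.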

[5] = read-out: Apoptosis regulator Bcl-2 (Homo sapiens) (UniProt P10415); test: LTEA_HepaRG_BCL2: Life Technologies and Expression Analysis (LTEA) Assay for Bcl-2 gene using HepaRG (AID 2283475)
Method in brief: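 qRT-PCR read-out (Fluidigm TaqMan) of BCL2 transcript, normalised to three housekeeping genes, after 48 h chemical exposure of HepaRG cells; 8-point half-log series, top 100 uM, 0.5% DMSO vehicle. Gain or loss of signal fitted relative to DMSO baseline.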

[6] = read-out: Bcl-2 (BID) gene, BID (gene 637); test: LTEA_HepaRG_BID: Life Technologies and Expression Analysis (LTEA) Assay for Bcl-2 (BID) gene using HepaRG (AID 2283476)
Method in brief: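 HepaRG, 48 h exposure, 8-pt half-log series, top 100 uM, 0.5% DMSO vehicle, duplicates. Readout: BID mRNA by TaqMan qRT-PCR; housekeeping-normalized; bidirectional curve fit vs DMSO baseline.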

[7] = read-out: Caspase-3 (Homo sapiens) (UniProt P42574); test: LTEA_HepaRG_CASP3: Life Technologies and Expression Analysis (LTEA) Assay for cysteine-aspartic acid protease (CASP3) using HepaRG (AID 2283477)
Method in brief: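 Differentiated human HepaRG cells in serum-free induction medium were exposed 48 h to 8-point half-log concentrations from 100 uM (0.5% DMSO vehicle). CASP3 mRNA was measured by qRT-PCR, normalised to ACTB, GAPDH and POLR2A, with bidirectional fitting against DMSO.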

[8] = read-out: Cytochrome P450 (CYP24A1), CYP24A1 (gene 1591); test: LTEA_HepaRG_CYP24A1: Life Technologies and Expression Analysis (LTEA) Assay for Cytochrome P450 (CYP24A1) using HepaRG (AID 2283478)
Method in brief: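 Differentiated HepaRG cells, pre-cultured 48 h, were exposed in duplicate for 48 h in serum-free induction medium to 8 half-log concentrations (top 100 uM, 0.5% DMSO). CYP24A1 mRNA was quantified by TaqMan qRT-PCR, normalized to ACTB/GAPDH/POLR2A, fitted bidirectionally versus DMSO.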

[9] = read-out: Cytochrome P450 (CYP1A2), CYP1A2 (gene 1544); test: LTEA_HepaRG_CYP1A2: Life Technologies and Expression Analysis (LTEA) Assay for Cytochrome P450 (CYP1A2) using HepaRG (AID 2283479)
Method in brief: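 Differentiated human HepaRG cells in serum-free induction medium were exposed in duplicate for 48 h to 8-point half-log concentrations up to 100 uM in 0.5% DMSO. CYP1A2 mRNA measured by qRT-PCR, normalized to ACTB, GAPDH, POLR2A; bidirectional fit vs DMSO.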

[10] = read-out: cysteine-aspartic acid protease (CASP8), CASP8 (gene 841); test: LTEA_HepaRG_CASP8: Life Technologies and Expression Analysis (LTEA) Assay for cysteine-aspartic acid protease (CASP8) using HepaRG (AID 2283480)
Method in brief: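 CASP8 transcript measured by TaqMan qRT-PCR with ACTB/GAPDH/POLR2A normalization, after 48 h chemical exposure of HepaRG cells in serum-free induction medium. Eight concentrations, top 100 uM, half-log steps, 0.5% DMSO vehicle; fits in both directions versus DMSO.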

[11] = read-out: Cytochrome P450 (CYP2B6), CYP2B6 (gene 1555); test: LTEA_HepaRG_CYP2B6: Life Technologies and Expression Analysis (LTEA) Assay for Cytochrome P450 (CYP2B6) using HepaRG (AID 2283481)
Method in brief: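 Differentiated HepaRG cells, serum-free induction medium, exposed 48 h in duplicate to 8-point half-log concentrations from 100 uM in 0.5% DMSO. CYP2B6 mRNA by qRT-PCR, normalized to ACTB, GAPDH, POLR2A; bidirectional fit versus DMSO.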

[12] = read-out: Cytochrome P450 2C19 (Homo sapiens) (UniProt P33261); test: LTEA_HepaRG_CYP2C19: Life Technologies and Expression Analysis (LTEA) Assay for CYP2C19 using HepaRG (AID 2283482)
Method in brief: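 Differentiated human HepaRG cells were exposed for 48 h in serum-free induction medium to 8 concentrations (top 100 uM, half-log steps, 0.5% DMSO). CYP2C19 mRNA was measured by qRT-PCR, normalized to ACTB/GAPDH/POLR2A, and fitted bidirectionally against DMSO.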

[13] = read-out: CYP2C8 (gene 1558); test: LTEA_HepaRG_CYP2C8: Life Technologies and Expression Analysis (LTEA) Assay for CYP2C8 using HepaRG (AID 2283483)
Method in brief: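 CYP2C8 expression measured by TaqMan qRT-PCR and normalized to three housekeeping genes. HepaRG cultures were treated for 48 h with an eight-point half-log series topping at 100 uM, vehicle 0.5% DMSO, duplicates; fitted both directions against DMSO.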

[14] = read-out: CYP2C9 (gene 1559); test: LTEA_HepaRG_CYP2C9: Life Technologies and Expression Analysis (LTEA) Assay for CYP2C9 using HepaRG (AID 2283484)
Method in brief: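 CYP2C9 transcript level, quantified by TaqMan qRT-PCR against three housekeeping genes, was fitted bidirectionally relative to 0.5% DMSO. HepaRG cultures were treated 48 h, in duplicate, at eight half-log concentrations topping at 100 uM.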

[15] = read-out: CYP2E1 (gene 1571); test: LTEA_HepaRG_CYP2E1: Life Technologies and Expression Analysis (LTEA) Assay for CYP2E1 using HepaRG (AID 2283485)
Method in brief: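 CYP2E1 transcript was measured by TaqMan qRT-PCR in human HepaRG cultures after 48 h chemical exposure (top 100 uM, half-log steps, 0.5% DMSO vehicle). Housekeeping-gene normalization; gain or loss fitted relative to DMSO baseline.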

[16] = read-out: CYP4A11 (gene 1579); test: LTEA_HepaRG_CYP4A11: Life Technologies and Expression Analysis (LTEA) Assay for CYP4A11 using HepaRG (AID 2283486)
Method in brief: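 Differentiated HepaRG cells, serum-free induction medium, exposed 48 h in duplicate to 8-point half-log series from 100 uM in 0.5% DMSO. CYP4A11 mRNA measured by qRT-PCR, normalized to ACTB, GAPDH, POLR2A; bidirectional fit versus DMSO.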

[17] = read-out: Cytochrome P450 3A4 (Homo sapiens) (UniProt P08684); test: LTEA_HepaRG_CYP3A4: Life Technologies and Expression Analysis (LTEA) Assay for CYP3A4 using HepaRG (AID 2283487)
Method in brief: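 HepaRG, 48 h exposure, 8-pt CRC from 100 uM (half-log), 0.5% DMSO, duplicates; serum-free induction medium. Readout: CYP3A4 mRNA, qRT-PCR, ACTB/GAPDH/POLR2A normalization. Bidirectional fit vs DMSO.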

[18] = read-out: DNA damage-inducible transcript 3 (DDIT3), DDIT3 (gene 1649); test: LTEA_HepaRG_DDIT3: Life Technologies and Expression Analysis (LTEA) Assay for DNA damage-inducible transcript 3 (DDIT3) using HepaRG (AID 2283488)
Method in brief: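 qRT-PCR readout (Fluidigm TaqMan), housekeeping-normalized to ACTB, GAPDH, POLR2A. HepaRG cells, 48 h exposure, 8-point half-log series from 100 uM in 0.5% DMSO, duplicates. Gain or loss of signal fitted against DMSO baseline.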

[19] = read-out: Pro-epidermal growth factor (Homo sapiens) (UniProt P01133); test: LTEA_HepaRG_EGF: Life Technologies and Expression Analysis (LTEA) Assay for Epidermal growth factor (EGF) using HepaRG (AID 2283489)
Method in brief: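 Differentiated human HepaRG cells, plated 48 h then switched to serum-free induction medium, were exposed for 48 h to test chemicals (8-point half-log series, top 100 uM, 0.5% DMSO). EGF mRNA was quantified by qRT-PCR, normalized to ACTB, GAPDH, POLR2A.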

[20] = read-out: Early growth response protein 1 (EGR1) transcription factor, EGR1 (gene 1958); test: LTEA_HepaRG_EGR1: Life Technologies and Expression Analysis (LTEA) Assay for Early growth response protein 1 (EGR1) transcription factor using HepaRG (AID 2283490)
Method in brief: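 EGR1 transcript levels quantified by qRT-PCR (Fluidigm arrays) against three housekeeping genes after 48 h chemical exposure of HepaRG cells. Eight-point half-log series topping at 100 uM, 0.5% DMSO vehicle, analyzed for gain or loss.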

Measured: AC50

Sequence of Cytochrome P450 3A4 (Homo sapiens) (P08684 whole entry, looked up): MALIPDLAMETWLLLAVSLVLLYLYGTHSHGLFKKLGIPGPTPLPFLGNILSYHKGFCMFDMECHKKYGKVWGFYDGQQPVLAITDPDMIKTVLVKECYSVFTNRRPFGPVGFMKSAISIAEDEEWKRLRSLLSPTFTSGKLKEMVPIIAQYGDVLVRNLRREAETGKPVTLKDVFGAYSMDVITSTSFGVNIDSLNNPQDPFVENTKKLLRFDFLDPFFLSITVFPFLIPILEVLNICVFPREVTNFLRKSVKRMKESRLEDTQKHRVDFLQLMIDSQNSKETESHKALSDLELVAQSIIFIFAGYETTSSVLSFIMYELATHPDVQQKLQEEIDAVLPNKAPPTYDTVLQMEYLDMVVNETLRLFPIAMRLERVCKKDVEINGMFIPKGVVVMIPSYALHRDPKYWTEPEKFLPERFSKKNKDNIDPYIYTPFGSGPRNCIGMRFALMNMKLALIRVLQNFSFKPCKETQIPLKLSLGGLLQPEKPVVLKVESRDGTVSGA
Sequence of Caspase-3 (Homo sapiens) (P42574 whole entry, looked up): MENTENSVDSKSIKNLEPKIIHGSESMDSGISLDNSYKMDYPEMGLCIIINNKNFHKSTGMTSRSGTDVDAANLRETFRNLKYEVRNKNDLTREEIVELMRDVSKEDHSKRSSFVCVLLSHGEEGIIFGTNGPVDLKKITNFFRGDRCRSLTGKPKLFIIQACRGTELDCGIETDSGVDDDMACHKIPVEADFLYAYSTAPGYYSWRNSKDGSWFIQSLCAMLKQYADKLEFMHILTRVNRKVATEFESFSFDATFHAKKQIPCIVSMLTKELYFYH
Sequence of Cytochrome P450 2C19 (Homo sapiens) (P33261 whole entry, looked up): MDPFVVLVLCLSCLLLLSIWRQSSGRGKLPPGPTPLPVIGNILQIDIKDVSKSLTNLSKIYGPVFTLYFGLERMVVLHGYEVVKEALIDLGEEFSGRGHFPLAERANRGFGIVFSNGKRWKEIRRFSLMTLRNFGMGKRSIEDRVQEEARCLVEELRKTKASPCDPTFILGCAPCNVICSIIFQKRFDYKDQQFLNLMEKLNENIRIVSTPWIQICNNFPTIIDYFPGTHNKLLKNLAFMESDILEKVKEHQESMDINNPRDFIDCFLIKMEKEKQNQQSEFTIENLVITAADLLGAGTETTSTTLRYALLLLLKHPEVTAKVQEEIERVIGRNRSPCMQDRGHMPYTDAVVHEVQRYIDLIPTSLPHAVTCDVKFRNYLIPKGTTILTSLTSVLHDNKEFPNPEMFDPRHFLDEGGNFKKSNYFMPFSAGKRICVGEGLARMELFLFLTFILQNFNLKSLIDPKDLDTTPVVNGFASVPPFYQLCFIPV
Sequence of Apoptosis regulator Bcl-2 (Homo sapiens) (P10415 whole entry, looked up): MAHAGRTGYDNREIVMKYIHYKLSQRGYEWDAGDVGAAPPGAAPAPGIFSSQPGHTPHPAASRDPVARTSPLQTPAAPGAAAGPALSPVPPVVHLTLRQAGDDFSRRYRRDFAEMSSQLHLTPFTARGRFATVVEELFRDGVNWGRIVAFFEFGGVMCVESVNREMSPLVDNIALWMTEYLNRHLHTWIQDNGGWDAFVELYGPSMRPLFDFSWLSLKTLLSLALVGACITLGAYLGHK

O=C(N[C@@H](c1ccccc1)[C@@H]1CCCCN1)c1cccc(C(F)(F)F)c1Cl
inactive: [4] | [5] | [6] | [8] | [9] | [13] | [19]
active: [1] 78.2 µM | [2] 25.5 µM | [3] 85.7 µM | [7] 50 µM | [10] 82.8 µM | [11] 32.7 µM | [12] 78.8 µM | [14] 36.1 µM | [15] 13.1 µM | [16] 24.2 µM | [17] 86.9 µM | [18] 50 µM | [20] 83.3 µM

CO[C@@H]1COCC[C@@H]1N[C@@H]1CC[C@@](C(=O)N2CCc3ncc(C(F)(F)F)cc3C2)(C(C)C)C1
inactive: all assays above

CCc1cc(C2=C(C(=O)O)N(c3ccccc3C(F)(F)F)S(=O)(=O)c3ccccc32)cc2c1OCO2
inactive: [1] | [3] | [6] | [7] | [8] | [9] | [10] | [19]
active: [2] 65 µM | [4] 77.2 µM | [5] 79.9 µM | [12] 91.9 µM | [13] 91.7 µM | [14] 86.1 µM | [15] 56.8 µM | [16] 39.7 µM | [17] 0.679 µM | [18] 82.1 µM | [20] 9.92 µM

C/C=C/C=C/C(=O)O
active: [3] 0.00162 µM
not listed: [11] | [19]
inactive: all other assays above

CC(N)=O
active: [6] 0.321 µM
inactive: all other assays above

CN(C)C(=O)NC1(c2ccccc2)CCN(CC[C@@]2(c3ccc(F)c(F)c3)CN(C(=O)c3ccccc3)CCO2)CC1
active: [2] 36.8 µM | [4] 29.8 µM | [9] 47 µM | [12] 2.65 µM | [15] 29.6 µM | [16] 47 µM | [17] 2.69 µM | [18] 56.6 µM
not listed: [11]
inactive: all other assays above

CC1=C(C)S(=O)(=O)CCS1(=O)=O
inactive: [3] | [6] | [8] | [10] | [13] | [15] | [18]
active: [1] 0.277 µM | [2] 80.3 µM | [4] 0.187 µM | [5] 88.4 µM | [7] 69.8 µM | [9] 9.92 µM | [12] 88 µM | [14] 87.7 µM | [16] 89.5 µM | [17] 50 µM | [19] 12 µM | [20] 80.6 µM
